Consider 153 variants from a collection of fitness landscapes (doi:10.1126/science.1257360).

Over roughly 140,000 sequences, “enrichment ratio after two sorts for PhoP signalling” has its median near 0; the highest 2% begin near 11. The sample as a whole holds a higher share of the highest values than the screen did.

B1: PhoQ; a variant is named by its letters at X, in order, P23837 (parent)
chain: MKKLLRLFFPLSLRVRFLLATAAVVLVLSLAYGMVALIGYSVSFDKTTFRLLRGESNLFYTLAKWENNKLHVELPENIDKQSPTMTLIYDENGQLLWAQRDVPWLMKMIQPDWLKSNGFHEIEADVNDTSLLLSGDHSIQQQLQEVREDDDDAEMTHSVAVNVYPATSRMPKLTIVVVDTIPVELKSSYMVWSWFIYVLSANLLLVIPLLWVAAWWSLRPIEALAKEVRELEEHNRELLNPATTRELTSLVRNLNRLLKSERERYDKYRTTLTDLTHSLKTPLXXLQXXLRSLRSEKMSVSDAEPVMLEQISRISQQIGYYLHRASMRGGTLLSRELHPVAPLLDNLTSALNKVYQRKGVNISLDISPEISFVGEQNDFVEVMGNVLDNACKYCLEFVEISARQTDEHLYIVVEDDGPGIPLSKREVIFDRGQRVDTLRPGQGVGLAVAREITEQYEGKIVAGESMLGGARMEVIFGRQHSAPKDE

Variants of B1 are the subject of this experiment. Description: enrichment ratio after two sorts for PhoP signalling (ratio (wild type AVST 3.29)); higher = more functional. To be noted: with PhoP (E. coli).
As for VCAH, the enrichment ratio is no more than 0.25. Next, VEEF: no more than 0.25; KCAH: no more than 0.25.

TCEF: the enrichment ratio was determined as 13.2. In the case of TCSV it was 17.7. Next, SLYY: no more than 0.25; DQFN: no more than 0.25; RPHE: no more than 0.25. Next, SDPC: no more than 0.25; FRSR: no more than 0.25; TCNY: 9.63.

As to KCAS, the enrichment ratio is no more than 0.25.

TCAS: the enrichment ratio came to 12.2. In the case of TCVP it was no more than 0.25; in that of TCLT, 4.19. Next, TCLS: 7.88; TCGY: 20.3; TCSM: 18.9. Next, TCLA: 11.9. Take VCSM: the enrichment ratio was 3.67. In the case of FCAS it was no more than 0.25. In the case of KCSM it was no more than 0.25; in that of RVLR, no more than 0.25. Next, ENDI: no more than 0.25.

Take MVRF: the enrichment ratio was no more than 0.25. Next, HGLK: no more than 0.25; GGGP: no more than 0.25; KHVK: no more than 0.25. Regarding HVSC, the enrichment ratio was no more than 0.25. Next, TCIT: no more than 0.25; KCLK: no more than 0.25.

Take TCMT: the enrichment ratio came out at 14.5. Next, TCAN: 25.6; VCMT: no more than 0.25. As to KCAN, the enrichment ratio is no more than 0.25. In the case of KCSC it was no more than 0.25; in that of TCSC, 12.3; in that of FCLK, 1.84.

Consider TCLK, for which the enrichment ratio was 13.1. Turning to FCAN, the enrichment ratio is no more than 0.25. For the variant NFFS, the enrichment ratio was no more than 0.25. Next, FFPR: no more than 0.25; DMHV: no more than 0.25. Consider ETAR, for which the enrichment ratio is no more than 0.25. For KLGR, the enrichment ratio is no more than 0.25. Take TCTQ: the enrichment ratio was determined as 21.4. KCAQ: the enrichment ratio is no more than 0.25.

Consider VCAQ, for which the enrichment ratio is no more than 0.25.

As for LSTQ, the enrichment ratio is no more than 0.25.

TCDD: the enrichment ratio is no more than 0.25. As to TCTW, the enrichment ratio was found to be 10.8.

For TCAQ, the enrichment ratio came out at 15.5. Next, TCYD: no more than 0.25. In the case of FCSN it was no more than 0.25. In the case of TCSN it was 20.

For KCSN, the enrichment ratio is no more than 0.25. In the case of TCGD it was 20.3; in that of HFQA, no more than 0.25; in that of FHFW, no more than 0.25. Next, KCDC: no more than 0.25; TKEF: no more than 0.25; SVFR: 0.428. For the variant SAGS, the enrichment ratio was determined as 3.14.

SRYF: the enrichment ratio is no more than 0.25.

On to IHVG, for which the enrichment ratio was no more than 0.25. Next, LNTP: no more than 0.25. In the case of NEMN it was no more than 0.25; in that of TALV, 10.2; in that of EMAS, no more than 0.25.

For ESQI, the enrichment ratio was no more than 0.25. Consider TCAK, for which the enrichment ratio is 11.2. Next, KCAK: no more than 0.25; TCSA: 18.5; FCSA: no more than 0.25. With HVSY, the enrichment ratio was no more than 0.25. In the case of TCHF it was 8.33; in that of VCAK, no more than 0.25. In the case of TCGF it was 12.5; in that of KCSA, no more than 0.25; in that of TCSY, 13.3.

For the variant KCSY, the enrichment ratio was no more than 0.25. Next, VEGF: no more than 0.25; YCQN: no more than 0.25; DLMC: no more than 0.25. Next, PANG: no more than 0.25; THES: no more than 0.25; THGV: 1.56.

Regarding PMKY, the enrichment ratio was no more than 0.25. As to TLGR, the enrichment ratio was no more than 0.25. Regarding GLIF, the enrichment ratio was no more than 0.25.

Regarding TCDS, the enrichment ratio was 1.7. In the case of GQSL it was no more than 0.25; in that of KCCL, no more than 0.25; in that of ACSL, 16.6. In the case of KCSL it was no more than 0.25; in that of TCNS, 16.1; in that of TCWI, 1.27. In the case of TCSL it was 16.4; in that of FCSL, 0.351; in that of ACGL, 2.96. TCCL: the enrichment ratio came to 13.8. For VECL, the enrichment ratio is 2.59. On to IIGM, for which the enrichment ratio was no more than 0.25. Next, QKHF: no more than 0.25; LRCK: no more than 0.25.

NVPP: the enrichment ratio was no more than 0.25. Next, APIR: no more than 0.25; AWVY: no more than 0.25; ELQD: no more than 0.25. Next, SGPP: no more than 0.25; HHVH: no more than 0.25; TICC: 2.66. As for KPAP, the enrichment ratio is no more than 0.25. Next, AQWF: no more than 0.25; TCDT: no more than 0.25. Next, KCAY: no more than 0.25; TCYI: 1.36. In the case of TCAY it was 14.1.

On to KCSS, for which the enrichment ratio is no more than 0.25. Next, TCSR: 5.34; FCSS: no more than 0.25; TCVA: no more than 0.25.

TCNT: the enrichment ratio was 7.62. Next, TCSS: 15. In the case of TCAT it was 14.5; in that of TCSK, 13.7. In the case of LFWM, the enrichment ratio was no more than 0.25. Turning to NNTR, the enrichment ratio is no more than 0.25. In the case of IGVH it was no more than 0.25. Next, WSVN: no more than 0.25; HDQK: no more than 0.25; LDIL: no more than 0.25. As for MIIK, the enrichment ratio is no more than 0.25. In the case of FCLN it was 3.94; in that of TCAG, 12.5. Next, VCLN: 2.29. In the case of TCNE it was 19.6; in that of FCAG, no more than 0.25. As to TCLC, the enrichment ratio was found to be 23.4. In the case of TCHE it was no more than 0.25; in that of TCIE, no more than 0.25.

As to VCLC, the enrichment ratio is 2.94.

Take KCAG: the enrichment ratio is no more than 0.25. Next, FCLC: 7.16; TCLN: 13.6.

For the variant FAWY, the enrichment ratio is no more than 0.25. In the case of SDGA it was no more than 0.25; in that of GPWK, no more than 0.25; in that of LRLK, no more than 0.25.

Consider SNTI, for which the enrichment ratio was 10.1. Turning to MHKW, the enrichment ratio was no more than 0.25. Next, IAWT: no more than 0.25; DASW: no more than 0.25.
